Source: PubChem BioAssay (EPA / NIEHS)
Inconclusive results are not listed. A structure can be active in one record and inactive in another. The source made the active and inactive calls. The calls were made as follows, unless noted: active = hit-call score of the fitted dose curve at least 0.9, where 1 is the maximum; inconclusive = response in the unintended direction; inactive = score below 0.9.

Key:
[1] = ATG_TCF_b_cat_CIS: Attagene CIS-FACTORIAL HepG2 Assay for human T-Cell-Factor with beta-catenin (TCF/b-cat) (AID 2282965; active = hit-call score of the fitted dose curve at least 0.9, where 1 is the maximum; inactive = score below 0.9); conditions: HepG2 TCF/beta-catenin cis-reporter transcription, actives raise or lower the signal
Outline: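 Measured: reporter mRNA in HepG2 transiently transfected with cis-promoter reporter units, 24 h after chemical addition. Fitting was bidirectional, DMSO as negative control.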

[2] = ATG_TAL_CIS: Attagene CIS-FACTORIAL HepG2 Assay for human TAL Basal Promoter (AID 2282966; active = hit-call score of the fitted dose curve at least 0.9, where 1 is the maximum; inactive = score below 0.9;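 also: background control endpoint measuring basal TAL promoter reporter mRNA not a specific factor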); conditions: HepG2 Attagene cis-factorial TAL promoter reporter; actives raise or lower the signal
Outline: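 In this cell-based multiplex, HepG2 liver cells bearing cis-promoter reporter constructs are dosed for 24 hours. Total RNA is reverse-transcribed and amplified, labelled fragments are sized by capillary electrophoresis, and signal changes are fitted bidirectionally versus DMSO.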

[3] = ATG_TGFb_CIS: Attagene CIS-FACTORIAL HepG2 Assay for human Transforming Growth Factor (TGF) (AID 2282967; active = hit-call score of the fitted dose curve at least 0.9, where 1 is the maximum; inactive = score below 0.9); conditions: HepG2 Attagene CIS TGFb reporter, mRNA transcription; actives raise or lower the signal
Outline: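 HepG2 cells transiently transfected with cis-promoter-driven multiplexed reporter units; 24 h compound exposure. Reporter mRNA measured by RT-PCR, 6-FAM labeling, HpaI digestion and capillary electrophoresis; bidirectional fit versus DMSO baseline.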

[4] = target: Nuclear receptor subfamily 1 group I member 3 (Homo sapiens) (UniProt Q14994); assay: ATG_CAR_TRANS: Attagene TRANS-FACTORIAL HepG2 Assay for human Constitutive Androstane Receptor (CAR) (AID 2282969); conditions: HepG2 Attagene TRANS-FACTORIAL CAR reporter;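 also: activators raise reporter mRNA above DMSO so AC50 marks induction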
Outline: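 Readout is reporter mRNA induction, quantified by fluorescent primer extension and capillary electrophoresis after RT-PCR. Cells were HepG2 transiently carrying chimeric NR-Gal4 constructs with GAL4-UAS reporters, treated for 24 h; activity scored upward from DMSO.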

[5] = target: Estrogen receptor (Homo sapiens) (UniProt P03372); assay: ATG_ERa_TRANS: Attagene TRANS-FACTORIAL HepG2 Assay for human Estrogen Receptor alpha (ERa) (AID 2282970); conditions: HepG2 Attagene TRANS ERa GAL4 reporter, mRNA
Outline: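 After 24 h of compound treatment, RNA from HepG2 cells bearing transfected GAL4-UAS reporter constructs is converted to cDNA, amplified and fluorescently labelled. Capillary electrophoresis resolves the ERa-linked reporter; DMSO serves as negative control.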

[6] = target: Steroid hormone receptor ERR1 (Homo sapiens) (UniProt P11474); assay: ATG_ERRa_TRANS: Attagene TRANS-FACTORIAL HepG2 Assay for human Estrogen-Related Receptor alpha (ERRa) (AID 2282971); conditions: HepG2 Attagene TRANS reporter, ERRa transactivation
Outline: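 Transfected HepG2, 24 h dosing, ERRa-Gal4 chimera driving GAL4-UAS reporter. Readout: reporter mRNA via RT-PCR plus capillary electrophoresis (fluorescence). Positive direction vs DMSO control.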

[7] = target: X-box-binding protein 1 (Homo sapiens) (UniProt P17861); assay: ATG_Xbp1_CIS: Attagene CIS-FACTORIAL HepG2 Assay for human X-box Binding Protein 1 (XBP1) (AID 2282972; active = hit-call score of the fitted dose curve at least 0.9, where 1 is the maximum; inactive = score below 0.9); conditions: HepG2 XBP1 cis-element reporter, Attagene multiplex; actives raise or lower the signal
Outline: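 HepG2 cells transiently transfected with multiple cis-element reporter units report endogenous TF activity; 24 h exposure, then reporter mRNA measured by RT-PCR, 6-FAM labelling, HpaI digestion and capillary electrophoresis. Bidirectional fitting versus DMSO.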

[8] = ATG_GAL4_TRANS: Attagene TRANS-FACTORIAL HepG2 Assay for GAL4 (Internal Marker) (AID 2282976); conditions: HepG2 Attagene TRANS GAL4 internal marker reporter
Outline: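 RT-PCR/capillary electrophoresis readout of reporter mRNA. HepG2, transient MRTU transfection (GAL4-UAS reporters), 24 h compound exposure. Background-control endpoint, positive direction vs DMSO baseline.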

[9] = target: Glucocorticoid receptor (Homo sapiens) (UniProt P04150); assay: ATG_GR_TRANS: Attagene TRANS-FACTORIAL HepG2 Assay for human Glucocorticoid Receptor (GR) (AID 2282978); conditions: HepG2 Attagene TRANS GR reporter, mRNA transcription;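 also: activators score as hits since higher reporter transcript over DMSO is fitted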
Outline: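 After 24 h incubation with test chemical, transfected HepG2 cells were lysed for RNA; reporter cDNA was amplified, FAM-labelled, HpaI-digested and sized on a capillary analyser. Signal gain relative to DMSO was scored.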

[10] = target: Bile acid receptor (Homo sapiens) (UniProt Q96RI1); assay: ATG_FXR_TRANS: Attagene TRANS-FACTORIAL HepG2 Assay for Farnesoid X Receptor (FXR) (AID 2282979); conditions: HepG2 Attagene TRANS FXR-GAL4 reporter transcription;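 also: hits raise reporter mRNA above DMSO so AC50 marks FXR activation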
Outline: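 Read-out: fluorescent reporter transcripts quantified by capillary electrophoresis after RT-PCR of total RNA. Source cells were HepG2 transiently carrying chimeric NR-GAL4 plus GAL4-UAS reporter units, dosed 24 h. Activity fitted upward relative to DMSO baseline.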

[11] = target: Hepatocyte nuclear factor 4-alpha (Homo sapiens) (UniProt P41235); assay: ATG_HNF4a_TRANS: Attagene TRANS-FACTORIAL HepG2 Assay for human Hepatocyte Nuclear Factor 4 alpha (HNF4a) (AID 2282982); conditions: HepG2 HNF4a transactivation reporter, mRNA readout
Outline: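 Readout is fluorescent reporter-transcript fragments resolved by capillary electrophoresis after RT-PCR from HepG2 cells dosed for 24 h. Cells carried transfected GAL4-UAS reporter constructs measuring exogenous NR-GAL4 chimera activity; DMSO served as baseline.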

[12] = ATG_M_06_TRANS: Attagene TRANS-FACTORIAL HepG2 Assay for M06 Transcription Factor (Internal Marker) (AID 2282983); conditions: HepG2 Attagene TRANS M06 internal marker reporter;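 as to AC50: potency for rise in reporter mRNA above DMSO baseline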
Outline: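 After a 24 h chemical treatment of transfected HepG2, RNA underwent DNase I treatment, reverse transcription and reporter-specific PCR; labelled, HpaI-digested products were sized by capillary electrophoresis. Signal increase relative to DMSO defined activity.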

[13] = target: Nuclear receptor subfamily 4 group A member 2 (Homo sapiens) (UniProt P43354); assay: ATG_NURR1_TRANS: Attagene TRANS-FACTORIAL HepG2 Assay for human Nuclear Receptor Related Protein 1 (NURR1) (AID 2282985); conditions: HepG2 Attagene TRANS reporter, mRNA readout
Outline: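 Transient transfection of HepG2, human liver cells, with multiple GAL4-UAS reporter transcription units. Cells dosed 24 h, RNA isolated, reverse-transcribed, PCR-amplified, FAM-labelled, HpaI-digested, sized by capillary electrophoresis. DMSO served as negative control.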

[14] = target: Transcriptional activator Myb (Homo sapiens) (UniProt P10242); assay: ATG_Myb_CIS: Attagene CIS-FACTORIAL HepG2 Assay for human Myeloblastosis (Myb) Proto-Oncogene Transcription Factor (AID 2282986; active = hit-call score of the fitted dose curve at least 0.9, where 1 is the maximum; inactive = score below 0.9); conditions: HepG2 Attagene CIS-FACTORIAL Myb reporter transcription; actives raise or lower the signal
Outline: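 After 24 h of compound dosing, total RNA from transfected HepG2 cells is reverse-transcribed and the reporter sequences amplified, labeled and separated by capillary electrophoresis. Values come from bidirectional fitting against DMSO.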

[15] = target: Oxysterols receptor LXR-alpha (Homo sapiens) (UniProt Q13133); assay: ATG_LXRa_TRANS: Attagene TRANS-FACTORIAL HepG2 Assay for human Liver X Receptor alpha (LXRa) (AID 2282980); conditions: HepG2 Attagene TRANS reporter, LXRa transactivation
Outline: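 Read-out: reporter transcript levels by RT-PCR plus capillary electrophoresis, fluorescence intensity. Transiently transfected HepG2, exogenous NR-GAL4 chimera, GAL4-UAS reporters; 24 h compound exposure. Activity = increase over DMSO negative control.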

[16] = target: Oxysterols receptor LXR-beta (Homo sapiens) (UniProt P55055); assay: ATG_LXRb_TRANS: Attagene TRANS-FACTORIAL HepG2 Assay for human Liver X Receptor beta (LXRb) (AID 2282981); conditions: HepG2 Attagene TRANS GAL4-LXRb reporter, mRNA
Outline: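 Transient transfection HepG2 (multiplexed RTUs, GAL4-UAS); NR-Gal4 chimera; 24 h exposure; RNA → RT-PCR → 6-FAM primer extension → HpaI → CE; increase vs DMSO.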

[17] = ATG_M_32_TRANS: Attagene TRANS-FACTORIAL HepG2 Assay for M32 Transcription Factor (Internal Marker) (AID 2282984); conditions: HepG2 Attagene TRANS M32 internal marker reporter;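 also: transcript level of a background control reporter unit measured by RT-PCR and capillary electrophoresis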
Outline: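 Measures reporter mRNA induction in human HepG2 liver cells after 24 h chemical treatment. Transcripts from transiently transfected GAL4-UAS reporter units are amplified, fluorescently labelled and sized by capillary electrophoresis; gain of signal relative to DMSO.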

[18] = target: Estrogen-related receptor gamma (Homo sapiens) (UniProt P62508); assay: ATG_ERRg_TRANS: Attagene TRANS-FACTORIAL HepG2 Assay for human Estrogen-Related Receptor gamma (ERRg) (AID 2282977); conditions: HepG2 Attagene TRANS reporter, ERRg transactivation;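 also: hits increase reporter signal over DMSO so potencies reflect activators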
Outline: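 Transfect HepG2 with multiple GAL4-UAS reporter transcription units; dose chemicals 24 h; isolate RNA, reverse-transcribe with oligo(dT), PCR-amplify, label with 6-FAM, digest with HpaI; size fragments by capillary electrophoresis. DMSO serves as negative control.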

[19] = ATG_M_19_TRANS: Attagene TRANS-FACTORIAL HepG2 Assay for M19 Transcription Factor (Internal Marker) (AID 2282974); conditions: HepG2 Attagene TRANS-FACTORIAL M19 internal marker reporter
Outline: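 Transfected HepG2 (GAL4-UAS MRTUs), 24 h compound, TriZol RNA, DNase-treated RT, reporter PCR, FAM label, HpaI digest, CE fluorescence; gain vs DMSO.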

Measured: AC50

Sequence of Nuclear receptor subfamily 1 group I member 3 (Homo sapiens) (Q14994 whole entry, looked up, the tested form may be a part): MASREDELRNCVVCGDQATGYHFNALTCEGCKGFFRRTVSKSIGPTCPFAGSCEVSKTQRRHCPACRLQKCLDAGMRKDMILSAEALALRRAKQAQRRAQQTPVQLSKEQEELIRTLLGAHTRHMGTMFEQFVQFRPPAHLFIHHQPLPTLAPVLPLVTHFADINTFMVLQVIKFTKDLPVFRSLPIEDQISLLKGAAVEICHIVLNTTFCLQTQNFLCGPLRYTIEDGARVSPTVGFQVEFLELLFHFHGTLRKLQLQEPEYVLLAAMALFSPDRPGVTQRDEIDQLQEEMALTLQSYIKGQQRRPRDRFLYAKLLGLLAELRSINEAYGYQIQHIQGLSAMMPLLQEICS
Sequence of Transcriptional activator Myb (Homo sapiens) (P10242 whole entry, looked up): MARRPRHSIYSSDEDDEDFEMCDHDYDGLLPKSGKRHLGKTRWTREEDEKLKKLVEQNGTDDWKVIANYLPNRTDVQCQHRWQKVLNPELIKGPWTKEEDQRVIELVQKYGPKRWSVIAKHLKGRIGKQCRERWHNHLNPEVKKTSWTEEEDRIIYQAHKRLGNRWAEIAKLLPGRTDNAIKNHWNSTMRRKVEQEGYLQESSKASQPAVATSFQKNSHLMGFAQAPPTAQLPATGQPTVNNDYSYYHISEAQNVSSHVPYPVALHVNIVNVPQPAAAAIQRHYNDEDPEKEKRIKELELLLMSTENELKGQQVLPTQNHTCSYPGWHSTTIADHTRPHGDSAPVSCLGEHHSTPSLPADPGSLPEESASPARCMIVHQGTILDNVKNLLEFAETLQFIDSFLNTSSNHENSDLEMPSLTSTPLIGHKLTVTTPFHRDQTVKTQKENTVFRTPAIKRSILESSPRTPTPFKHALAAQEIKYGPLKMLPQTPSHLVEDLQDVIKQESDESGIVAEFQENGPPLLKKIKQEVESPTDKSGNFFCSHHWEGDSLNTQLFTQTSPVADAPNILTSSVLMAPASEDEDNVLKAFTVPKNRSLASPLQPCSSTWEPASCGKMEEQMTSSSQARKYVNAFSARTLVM
Sequence of Steroid hormone receptor ERR1 (Homo sapiens) (P11474 whole entry, looked up, the tested form may be a part): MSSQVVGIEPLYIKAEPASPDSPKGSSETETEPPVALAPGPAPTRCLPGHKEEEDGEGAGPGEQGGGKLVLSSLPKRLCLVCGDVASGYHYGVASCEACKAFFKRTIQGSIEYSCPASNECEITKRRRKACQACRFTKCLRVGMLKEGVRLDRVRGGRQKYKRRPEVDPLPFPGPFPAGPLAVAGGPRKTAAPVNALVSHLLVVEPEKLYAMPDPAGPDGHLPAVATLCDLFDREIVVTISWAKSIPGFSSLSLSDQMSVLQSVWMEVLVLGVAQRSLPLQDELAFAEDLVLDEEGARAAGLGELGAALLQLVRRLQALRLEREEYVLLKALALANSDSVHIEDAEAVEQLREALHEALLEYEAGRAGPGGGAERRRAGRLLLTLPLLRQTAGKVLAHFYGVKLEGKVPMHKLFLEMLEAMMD
Sequence of X-box-binding protein 1 (Homo sapiens) (P17861 whole entry, looked up): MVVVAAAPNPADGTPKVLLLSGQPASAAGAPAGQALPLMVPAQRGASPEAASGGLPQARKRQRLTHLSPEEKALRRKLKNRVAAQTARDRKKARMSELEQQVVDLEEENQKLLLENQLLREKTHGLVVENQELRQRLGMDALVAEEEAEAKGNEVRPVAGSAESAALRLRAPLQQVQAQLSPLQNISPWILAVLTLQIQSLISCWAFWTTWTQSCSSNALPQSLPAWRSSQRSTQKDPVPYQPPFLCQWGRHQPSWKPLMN
Sequence of Estrogen receptor (Homo sapiens) (P03372 whole entry, looked up, the tested form may be a part): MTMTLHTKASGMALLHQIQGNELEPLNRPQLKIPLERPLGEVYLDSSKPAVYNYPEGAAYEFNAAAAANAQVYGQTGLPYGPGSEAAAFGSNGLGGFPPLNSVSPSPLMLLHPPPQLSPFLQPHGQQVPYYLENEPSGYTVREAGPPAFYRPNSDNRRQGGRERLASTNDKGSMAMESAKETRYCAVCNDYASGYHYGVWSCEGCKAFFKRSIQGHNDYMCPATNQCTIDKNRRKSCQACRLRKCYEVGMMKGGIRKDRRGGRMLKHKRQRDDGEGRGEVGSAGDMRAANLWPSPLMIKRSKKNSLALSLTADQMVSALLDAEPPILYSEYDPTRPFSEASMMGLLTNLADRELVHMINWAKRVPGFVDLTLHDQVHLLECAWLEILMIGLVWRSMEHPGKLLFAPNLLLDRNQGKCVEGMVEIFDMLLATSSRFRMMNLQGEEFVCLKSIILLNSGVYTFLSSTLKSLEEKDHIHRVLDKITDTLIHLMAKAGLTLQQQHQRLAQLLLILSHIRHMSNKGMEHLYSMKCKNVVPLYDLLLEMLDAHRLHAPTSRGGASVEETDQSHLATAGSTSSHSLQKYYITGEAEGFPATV
Sequence of Oxysterols receptor LXR-beta (Homo sapiens) (P55055 whole entry, looked up, the tested form may be a part): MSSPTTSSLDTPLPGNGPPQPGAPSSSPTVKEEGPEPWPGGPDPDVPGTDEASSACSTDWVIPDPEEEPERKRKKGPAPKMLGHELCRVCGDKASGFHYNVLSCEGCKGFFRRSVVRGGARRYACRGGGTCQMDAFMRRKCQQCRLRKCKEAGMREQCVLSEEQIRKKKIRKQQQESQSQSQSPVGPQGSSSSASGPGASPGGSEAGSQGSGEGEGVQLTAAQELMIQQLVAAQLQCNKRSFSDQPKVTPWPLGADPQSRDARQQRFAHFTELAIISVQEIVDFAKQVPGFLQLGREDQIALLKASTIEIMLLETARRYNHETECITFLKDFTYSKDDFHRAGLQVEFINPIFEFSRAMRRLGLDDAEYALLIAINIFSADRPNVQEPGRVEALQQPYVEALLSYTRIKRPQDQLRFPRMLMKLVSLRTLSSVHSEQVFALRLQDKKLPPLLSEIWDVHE
Sequence of Oxysterols receptor LXR-alpha (Homo sapiens) (Q13133 whole entry, looked up, the tested form may be a part): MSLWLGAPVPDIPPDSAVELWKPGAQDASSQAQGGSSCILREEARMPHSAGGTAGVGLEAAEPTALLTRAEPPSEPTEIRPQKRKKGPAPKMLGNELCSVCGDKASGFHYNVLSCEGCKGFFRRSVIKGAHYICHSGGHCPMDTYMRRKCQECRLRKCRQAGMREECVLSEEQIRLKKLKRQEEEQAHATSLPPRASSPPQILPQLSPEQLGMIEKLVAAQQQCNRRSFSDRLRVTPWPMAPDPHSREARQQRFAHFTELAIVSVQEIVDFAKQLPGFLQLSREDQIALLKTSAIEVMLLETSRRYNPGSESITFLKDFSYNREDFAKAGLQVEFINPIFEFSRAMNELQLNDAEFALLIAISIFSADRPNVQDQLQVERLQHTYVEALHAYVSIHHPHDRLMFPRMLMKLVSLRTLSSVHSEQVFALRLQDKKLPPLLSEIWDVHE
Sequence of Estrogen-related receptor gamma (Homo sapiens) (P62508 whole entry, looked up, the tested form may be a part): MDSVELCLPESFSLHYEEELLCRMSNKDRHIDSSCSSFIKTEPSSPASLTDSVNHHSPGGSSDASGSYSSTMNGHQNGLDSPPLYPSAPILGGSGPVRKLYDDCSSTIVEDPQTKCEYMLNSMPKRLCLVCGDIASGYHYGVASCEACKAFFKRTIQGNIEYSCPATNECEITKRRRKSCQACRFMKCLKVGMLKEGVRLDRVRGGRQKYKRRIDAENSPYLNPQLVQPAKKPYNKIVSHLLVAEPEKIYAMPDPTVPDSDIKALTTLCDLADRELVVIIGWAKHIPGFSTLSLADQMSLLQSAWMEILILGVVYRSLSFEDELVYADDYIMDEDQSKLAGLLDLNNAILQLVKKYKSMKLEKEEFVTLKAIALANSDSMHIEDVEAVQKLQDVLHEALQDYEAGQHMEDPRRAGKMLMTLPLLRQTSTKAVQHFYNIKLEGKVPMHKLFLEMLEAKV
Sequence of Nuclear receptor subfamily 4 group A member 2 (Homo sapiens) (P43354 whole entry, looked up, the tested form may be a part): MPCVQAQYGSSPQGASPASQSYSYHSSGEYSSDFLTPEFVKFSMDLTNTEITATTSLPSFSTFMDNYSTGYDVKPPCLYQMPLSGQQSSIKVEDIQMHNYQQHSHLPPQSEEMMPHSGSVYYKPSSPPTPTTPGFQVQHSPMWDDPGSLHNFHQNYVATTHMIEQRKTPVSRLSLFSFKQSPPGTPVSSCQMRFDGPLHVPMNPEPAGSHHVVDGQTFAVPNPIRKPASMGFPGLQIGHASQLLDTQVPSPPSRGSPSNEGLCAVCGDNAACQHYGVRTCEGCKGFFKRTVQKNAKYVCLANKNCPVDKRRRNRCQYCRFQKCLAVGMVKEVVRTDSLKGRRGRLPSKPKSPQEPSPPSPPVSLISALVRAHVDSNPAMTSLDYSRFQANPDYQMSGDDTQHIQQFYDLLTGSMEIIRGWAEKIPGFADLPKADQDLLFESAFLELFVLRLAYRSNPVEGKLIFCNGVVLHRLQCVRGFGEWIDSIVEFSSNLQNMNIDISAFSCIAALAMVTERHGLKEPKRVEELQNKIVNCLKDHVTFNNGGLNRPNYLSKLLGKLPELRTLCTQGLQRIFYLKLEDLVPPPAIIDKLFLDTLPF
Sequence of Hepatocyte nuclear factor 4-alpha (Homo sapiens) (P41235 whole entry, looked up, the tested form may be a part): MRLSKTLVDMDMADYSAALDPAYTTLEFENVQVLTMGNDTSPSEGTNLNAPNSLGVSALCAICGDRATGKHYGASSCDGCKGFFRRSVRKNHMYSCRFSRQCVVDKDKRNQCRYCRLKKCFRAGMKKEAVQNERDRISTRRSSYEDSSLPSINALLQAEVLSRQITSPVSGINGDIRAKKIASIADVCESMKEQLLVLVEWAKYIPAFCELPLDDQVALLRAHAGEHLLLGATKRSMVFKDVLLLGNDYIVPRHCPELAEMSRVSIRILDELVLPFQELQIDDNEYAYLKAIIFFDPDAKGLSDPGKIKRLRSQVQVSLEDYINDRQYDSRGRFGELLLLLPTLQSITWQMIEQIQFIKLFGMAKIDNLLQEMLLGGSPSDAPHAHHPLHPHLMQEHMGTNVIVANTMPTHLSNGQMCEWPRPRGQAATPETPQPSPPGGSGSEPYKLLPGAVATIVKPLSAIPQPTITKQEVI

NCC(F)(F)C(F)(F)C(F)(F)C(F)(F)C(F)(F)C(F)(F)C(F)(F)F
inactive: [1] | [2] | [3] | [4] | [5] | [6] | [7] | [8] | [9] | [10] | [11] | [12] | [13] | [14]

CC(C)(C)c1ccc(O)c(C(C)(C)C)c1
inactive: [1] | [2] | [3] | [5] | [7] | [18] | [10] | [11] | [12] | [14]
active: [4] 4.79 µM | [15] 5.26 µM | [16] 5.32 µM | [13] 9.6 µM

CCCCCCCCCCCCN1CCCC1=O
inactive: [1] | [2] | [3] | [5] | [6] | [7] | [19] | [9] | [10] | [16] | [17] | [14]

CN1CCN(c2ccccc2/C=C2\SCCN(c3ccc(Cl)c(Cl)c3)C2=O)CC1
inactive: [1] | [2] | [3] | [4] | [5] | [6] | [7] | [8] | [12] | [13] | [14]

FC(F)(I)C(F)(F)C(F)(F)C(F)(F)C(F)(F)C(F)(F)I
active: [1] 11.1 µM | [4] 45.5 µM | [5] 0.00593 µM | [13] 20.8 µM
inactive: [2] | [3] | [7] | [19] | [18] | [15] | [16] | [14]

CN(C)C=O
active: [13] 7.38 µM
inactive: [1] | [2] | [3] | [5] | [7] | [19] | [8] | [18] | [10] | [15] | [16] | [12] | [17] | [14]

COc1ccc([N+](=O)[O-])cc1N
inactive: [1] | [2] | [3] | [5] | [7] | [19] | [8] | [9] | [11] | [14]

CN1CCC[C@H]1c1cccnc1
inactive: [1] | [2] | [3] | [4] | [7] | [16] | [11] | [12] | [17] | [14]
active: [5] 61.2 µM

Cc1cc(C)c(O)c(C)c1
active: [5] 100 µM
inactive: [1] | [2] | [3] | [4] | [7] | [19] | [9] | [10] | [11] | [12] | [17] | [14]

CC(=O)CC(C)(C)O
active: [5] 26.5 µM
inactive: [1] | [2] | [3] | [6] | [7] | [19] | [8] | [18] | [9] | [15] | [16] | [12] | [17] | [13] | [14]

CCCCCCCC(=O)O
inactive: [1] | [2] | [3] | [4] | [5] | [7] | [19] | [8] | [9] | [16] | [11] | [12] | [13] | [14]

c1ccc2c(c1)ccc1ccccc12
inactive: [1] | [2] | [3] | [4] | [5] | [6] | [7] | [9] | [10] | [16] | [12] | [17] | [14]

CCOC(=O)CC(O)(CC(=O)OCC)C(=O)OCC
inactive: [1] | [2] | [3] | [4] | [5] | [7] | [19] | [8] | [9] | [15] | [11] | [12] | [17] | [14]

Oc1cccc(O)c1
inactive: [1] | [2] | [3] | [5] | [7] | [19] | [8] | [18] | [9] | [12] | [17] | [13]
active: [16] 0.00623 µM | [14] 2.59 µM

Oc1cc2ccccc2c2ccccc12
active: [12] 50.8 µM
inactive: [1] | [2] | [3] | [5] | [7] | [19] | [8] | [9] | [15] | [16] | [12] | [17] | [13] | [14]
